Test [1] is described as follows: qHTS assay to identify small molecule agonists of the androgen receptor (AR) signaling pathway in the presence of an antagonist - cell viability counter screen (AID 1259379).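 Also: MDA-kb2 human breast cancer cells carrying an MMTV luciferase reporter; series mostly up to about 92 µM; nearly all actives have a fitted effect of over 25% in size.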 An outline of the steps:
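A CellTiter-Fluor read-out measured viability of MDA-kb2 reporter cells (MMTV promoter with AR and GR response elements). Treatment: nilutamide 3.0uM final with compounds at 15 concentrations, 16 hr, 37C, 0% CO2.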

Test [2] can be described thus: qHTS assay to identify small molecule agonists of the estrogen receptor beta (ER-beta) signaling pathway - cell viability counter screen (AID 1259380). Also: nearly all actives have a fitted effect of over 30% in size. Also: potency is read from the fitted curve at half-maximal effect. An outline of the steps: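 Cells used were ER-beta-UAS-bla HEK293T in medium with 2% charcoal-stripped FBS. They were treated for 16 hr at 37C. Viability came from CellTiter-Glo luminescence.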
A general note: qHTS replaces the single test concentration by a dilution series.

A short description of test [3]: qHTS assay to identify small molecule agonists of the estrogen receptor alpha (ER-alpha) signaling pathway in the presence of an antagonist - cell viability counter screen (AID 1259386).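 Also: series mostly up to about 92 µM; cells exposed to compounds for 22 h at 37 °C before the viability read; nearly all actives have a fitted effect of over 30% in size.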 The method in brief:
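ICI-182,780 at 10.0nM final accompanies the compound titration (15 concentrations, 22hr, 37C) on VM7Luc4E2 cells. The CellTiter-Fluor fluorescence readout runs in the same wells as the luciferase assay.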

In test [4] the target is Progesterone receptor (Homo sapiens) (UniProt P06401). The test can be described thus: qHTS assay to identify small molecule agonists of the progesterone receptor (PR) signaling pathway (AID 1346784; calls by dose curve; also: nearly all actives have a fitted effect of over 30% in size). An outline of the steps:
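Cells (PR-UAS-bla HEK 293T, GripTite) were plated in assay medium containing 2% charcoal-stripped FBS and incubated 6 hr. Test compounds in DMSO were added for 16 hr at 37C. FRET substrate was then loaded for 2 hr at room temperature before fluorescence reading.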

Test [5] can be described thus: qHTS assay to identify small molecule antagonists of the progesterone receptor (PR) signaling pathway - cell viability counter screen (AID 1346798). Also: nearly all actives have a fitted effect of over 50% in size. Also: potency is read from the fitted curve at half-maximal effect. As to activity change, negative = cytotoxicity: series mostly up to about 92 µM. An outline of the steps:
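Counter screen for cytotoxicity: viability of PR-UAS-bla HEK293T cells was measured with CellTiter-Glo luminescence following 16 hr compound exposure in the presence of R5020.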

Test [6] is described as follows: qHTS assay to identify small molecule agonists of the progesterone receptor (PR) signaling pathway - cell viability counter screen (AID 1346799; calls by dose curve; also: nearly all actives have a fitted effect of over 45% in size; also: potency is read from the fitted curve at half-maximal effect). An outline of the steps:
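Cells (PR-UAS-bla HEK293T) are plated at 3,000/well in 2% charcoal-stripped FBS medium, rested 6 hr, dosed and incubated 16 hr at 37C. CellTiter-Glo is then added and luminescence measured after 30 min at room temperature.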

Test [7] is described as follows: qHTS assay to identify small molecule antagonists of the TGF-beta/Smad signaling pathway - cell viability counter screen (AID 1346824). Also: nearly all actives have a fitted effect of over 50% in size. The method in brief:
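Cytotoxicity counter-screen run in the same wells as the beta-lactamase Smad reporter read: CellTiter-Glo luminescence after 30 min at room temperature. HEK 293T SBE-bla cells had 5 hr compound exposure at 37 C with TGF-beta1 (0.25 ng/mL stock).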

Test [8] is described as follows: qHTS assay to identify small molecule agonists of the TGF-beta/Smad signaling pathway - cell viability counter screen (AID 1346829). Also: top concentration of the series differs between compounds; nearly all actives have a fitted effect of over 45% in size. An outline of the steps:
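SBE-bla HEK 293T cells plated overnight, compound exposure 5 hr at 37 C. Viability read in the same wells by CellTiter-Glo luminescence after 30 min at room temperature, following the beta-lactamase read.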

The nature of test [9]: qHTS assay to identify small molecule agonists of the TGF-beta/Smad signaling pathway (AID 1346859; active = well fitted activation curve with a large enough effect in the signal ratio in the repeat runs, not every such curve was filed as active; the % refers to the signal ratio; also: series mostly up to about 77 µM). An outline of the steps: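 Reporter line: HEK 293T with stably integrated SBE-controlled beta-lactamase. Compound exposure lasts 5 hr at 37 C and 5% CO2; substrate loading follows for 2 hr at room temperature, with emission read at 460 and 530 nm.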
Test [10] can be described thus: qHTS assay to identify small molecule antagonists of the estrogen receptor beta (ER-beta) signaling pathway - cell viability counter screen (AID 1259382). Also: series mostly up to about 92 µM; nearly all actives have a fitted effect of over 55% in size. The method in brief:
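Agonist-stimulated (1nM E2) ER-beta-UAS-bla HEK293T cells are incubated with library compounds for 16 hr at 37C. Cell viability is then assessed in the reporter-assay wells by adding CellTiter-Glo and reading luminescence after 30 min.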

The nature of test [11]: qHTS assay to identify small molecule agonists or antagonists of the thyroid stimulating hormone receptor (TSHR) signaling pathway - wild type cell line counter screen (AID 1259384; calls by dose curve). An outline of the steps:
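Counter screen in untransfected Hek293: compounds (15-point titration, triplicate) plus phosphodiesterase inhibitor Ro20-1724 added after 18 h plating; 30 min RT. Intracellular cAMP via competitive d2/cryptate immunoassay, 1 h incubation.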

The target of test [12] is Thyrotropin receptor (Homo sapiens) (UniProt P16473). The experiment in a line: qHTS assay to identify small molecule antagonists of the thyroid stimulating hormone receptor (TSHR) signaling pathway (AID 1259385; calls by dose curve; also: nearly all actives have a fitted effect of over 20% in size; also: potency is read from the fitted curve at half-maximal effect). An outline of the steps:
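Antagonist mode: compound-treated TSHR-expressing HEK293 cells were stimulated with 1.5 ng/mL TSH (final) in presence of Ro20-1724 for 30 min at RT. HTRF cAMP detection after 1 h; each compound tested at 15 concentrations, triplicate.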

Test [13] has as its target Progesterone receptor (Homo sapiens) (UniProt P06401). The experiment in a line: qHTS assay to identify small molecule antagonists of the progesterone receptor (PR) signaling pathway (AID 1346795; active = well fitted inhibition curve with a large enough effect in the signal ratio in the repeat runs, not every such curve was filed as active; the % refers to the signal ratio; also: potency is read from the fitted curve at half-maximal effect). An outline of the steps:
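Antagonist mode: compounds tested against 1 nM (final) promegestone stimulation in HEK293T cells expressing PR-UAS-bla reporter, 16 hr at 37C, 5% CO2; beta-lactamase activity detected via B/G FRET substrate after 2 hr at room temperature.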

The target of test [14] is Thyrotropin-releasing hormone receptor (Homo sapiens) (UniProt P34981). The experiment in a line: qHTS assay to identify small molecule antagonists of the thyrotropin-releasing hormone receptor (TRHR) signaling pathway (AID 1346877; active = well fitted inhibition curve with a large enough effect in the repeat runs, not every such curve was filed as active; also: series mostly up to about 51 µM). An outline of the steps: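 Screening used HEK293 cells engineered with TRHR, with a brief 5 min room-temperature compound exposure preceding addition of TRH to 1 nM. The read-out was kinetic calcium-dye fluorescence, concentration-response from 15 doses in triplicate.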
Sequence of Thyrotropin-releasing hormone receptor (Homo sapiens) (P34981 whole entry, looked up): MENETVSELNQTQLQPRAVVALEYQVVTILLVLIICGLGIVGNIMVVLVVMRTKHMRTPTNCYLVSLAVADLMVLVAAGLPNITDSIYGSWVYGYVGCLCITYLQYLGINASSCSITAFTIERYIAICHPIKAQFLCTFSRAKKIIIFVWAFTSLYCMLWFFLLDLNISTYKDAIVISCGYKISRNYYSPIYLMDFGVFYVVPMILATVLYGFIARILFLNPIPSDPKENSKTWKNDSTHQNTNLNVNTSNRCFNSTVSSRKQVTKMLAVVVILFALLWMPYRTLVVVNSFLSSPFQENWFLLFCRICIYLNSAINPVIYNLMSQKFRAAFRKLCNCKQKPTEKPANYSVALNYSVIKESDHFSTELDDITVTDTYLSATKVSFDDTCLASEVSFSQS

Test [15] shares this target. The experiment in a line: qHTS assay to identify small molecule agonists of the thyrotropin-releasing hormone receptor (TRHR) signaling pathway (AID 1346891; calls by dose curve;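 also: HEK293 cells expressing TRHR with calcium dye readout; series mostly up to about 58 µM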). An outline of the steps: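 Cells: TRHR-Hek293, seeded and incubated 18 h. Dye loading: 2 h at 37 °C. Compound added from DMSO stock by pin tool. Read-out: kinetic calcium fluorescence over 3 min.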
The target in test [16] is Estrogen receptor beta (Homo sapiens) (UniProt Q92731). The experiment in a line: qHTS assay to identify small molecule agonists of the estrogen receptor beta (ER-beta) signaling pathway (AID 1259377; active = well fitted activation curve with a large enough effect in the signal ratio in the repeat runs, not every such curve was filed as active; the % refers to the signal ratio). An outline of the steps:
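Agonist mode cell assay in GripTite HEK293T cells expressing an ER-beta fusion that drives beta-lactamase from an Upstream Activator Sequence; 16 hr compound exposure at 37C, then 2 h LiveBLAzer B/G FRET substrate at room temperature, fluorescence read-out.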

The target of test [17] is Androgen receptor (Homo sapiens) (UniProt P10275). The experiment in a line: qHTS assay to identify small molecule agonists of the androgen receptor (AR) signaling pathway in the presence of an antagonist (AID 1259381; calls by dose curve; also: nearly all actives have a fitted effect of over 15% in size). The method in brief:
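Using human MDA-kb2 cells with an MMTV promoter–luciferase construct (AR and GR response elements), agonist activity is scored under 3.0uM nilutamide (final) co-treatment; 16hr incubation, 37C, luminescence readout via ONE-Glo.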

Test [18] deals with Estrogen receptor beta (Homo sapiens) (UniProt Q92731). The test can be described thus: qHTS assay to identify small molecule antagonists of the estrogen receptor beta (ER-beta) signaling pathway (AID 1259378; active = well fitted inhibition curve with a large enough effect in the signal ratio in the repeat runs, not every such curve was filed as active; the % refers to the signal ratio). An outline of the steps:
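Antagonist mode: compounds added to beta-lactamase reporter HEK293T ER-beta-UAS cells stimulated with E2 (1nM final), 16 hr at 37C. LiveBLAzer B/G FRET substrate, 2 hours room temperature, fluorescence read-out.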

Test [19] concerns the target Estrogen receptor (Homo sapiens) (UniProt P03372). The experiment in a line: qHTS assay to identify small molecule agonists of the estrogen receptor alpha (ER-alpha) signaling pathway in the presence of an antagonist (AID 1259383; calls by dose curve; also: top concentration of the series differs between compounds; nearly all actives have a fitted effect of over 15% in size). An outline of the steps:
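Using VM7Luc4E2 cells seeded 24hr before treatment, antagonist ICI-182,780 (10.0nM final) was added, followed by compounds at 15 concentrations. Plates incubated 22hr; ONE-Glo luminescence quantified reporter activity.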

SMILES strings stand for the structures. Unmarked numbers belong to inactive results. Results filed as inconclusive are left out. Activity calls are given as the source filed them. Unless noted, calls follow the shape of the dose curve; as a rule, active = well fitted curve in the direction sought with a large enough effect in the repeat runs; inconclusive = weak or mixed curves; inactive = no such curve, though single readings can be large; an effect the other way counts as inactive or inconclusive.
% is scaled to controls: 0 for no effect and ±100 for the full control effect.

Sequence of Progesterone receptor (Homo sapiens) (P06401 whole entry, looked up): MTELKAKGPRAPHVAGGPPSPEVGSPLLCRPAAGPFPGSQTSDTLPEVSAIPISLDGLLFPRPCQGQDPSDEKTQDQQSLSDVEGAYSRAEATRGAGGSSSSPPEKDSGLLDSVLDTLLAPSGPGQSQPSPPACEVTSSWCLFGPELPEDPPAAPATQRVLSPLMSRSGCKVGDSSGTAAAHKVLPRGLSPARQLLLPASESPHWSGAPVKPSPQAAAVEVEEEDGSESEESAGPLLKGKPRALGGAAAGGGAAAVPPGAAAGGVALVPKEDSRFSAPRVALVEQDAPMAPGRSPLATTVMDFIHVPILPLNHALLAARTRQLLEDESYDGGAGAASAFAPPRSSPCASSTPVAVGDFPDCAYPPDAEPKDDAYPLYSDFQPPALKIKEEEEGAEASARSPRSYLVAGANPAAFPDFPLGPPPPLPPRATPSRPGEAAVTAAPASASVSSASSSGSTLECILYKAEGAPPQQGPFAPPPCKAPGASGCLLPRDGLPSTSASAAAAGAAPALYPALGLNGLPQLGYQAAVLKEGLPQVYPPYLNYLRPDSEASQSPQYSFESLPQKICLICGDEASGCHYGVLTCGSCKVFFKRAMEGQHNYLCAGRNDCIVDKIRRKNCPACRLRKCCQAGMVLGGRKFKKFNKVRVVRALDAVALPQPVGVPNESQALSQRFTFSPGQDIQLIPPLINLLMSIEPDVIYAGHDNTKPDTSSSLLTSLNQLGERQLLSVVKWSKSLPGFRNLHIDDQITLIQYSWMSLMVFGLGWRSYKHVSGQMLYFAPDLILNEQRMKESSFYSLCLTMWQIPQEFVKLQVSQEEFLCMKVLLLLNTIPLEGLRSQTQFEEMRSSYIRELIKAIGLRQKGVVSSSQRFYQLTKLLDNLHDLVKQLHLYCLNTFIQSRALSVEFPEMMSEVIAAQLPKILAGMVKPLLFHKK
Sequence of Thyrotropin receptor (Homo sapiens) (P16473 whole entry, looked up): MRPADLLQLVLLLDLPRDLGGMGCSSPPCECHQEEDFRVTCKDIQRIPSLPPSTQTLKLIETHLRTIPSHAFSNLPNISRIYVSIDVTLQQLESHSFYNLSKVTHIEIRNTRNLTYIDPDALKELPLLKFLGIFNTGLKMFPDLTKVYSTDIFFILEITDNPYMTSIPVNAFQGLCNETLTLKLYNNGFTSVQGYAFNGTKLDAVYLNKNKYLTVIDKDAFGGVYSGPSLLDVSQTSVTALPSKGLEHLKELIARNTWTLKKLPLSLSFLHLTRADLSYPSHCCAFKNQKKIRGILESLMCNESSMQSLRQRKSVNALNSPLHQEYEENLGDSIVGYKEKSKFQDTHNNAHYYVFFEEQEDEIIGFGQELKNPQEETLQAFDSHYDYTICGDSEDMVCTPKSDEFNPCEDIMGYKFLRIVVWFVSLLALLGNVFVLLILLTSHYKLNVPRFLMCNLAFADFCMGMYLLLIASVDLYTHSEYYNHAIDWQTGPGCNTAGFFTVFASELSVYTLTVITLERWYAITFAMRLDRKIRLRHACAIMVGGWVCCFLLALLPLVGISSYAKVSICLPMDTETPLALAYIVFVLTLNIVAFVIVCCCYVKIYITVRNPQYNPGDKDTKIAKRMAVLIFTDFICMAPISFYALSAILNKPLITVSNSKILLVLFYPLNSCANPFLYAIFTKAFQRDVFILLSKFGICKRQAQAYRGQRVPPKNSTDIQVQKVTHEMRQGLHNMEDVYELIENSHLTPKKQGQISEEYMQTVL
Sequence of Estrogen receptor beta (Homo sapiens) (Q92731 whole entry, looked up, the tested form may be a part): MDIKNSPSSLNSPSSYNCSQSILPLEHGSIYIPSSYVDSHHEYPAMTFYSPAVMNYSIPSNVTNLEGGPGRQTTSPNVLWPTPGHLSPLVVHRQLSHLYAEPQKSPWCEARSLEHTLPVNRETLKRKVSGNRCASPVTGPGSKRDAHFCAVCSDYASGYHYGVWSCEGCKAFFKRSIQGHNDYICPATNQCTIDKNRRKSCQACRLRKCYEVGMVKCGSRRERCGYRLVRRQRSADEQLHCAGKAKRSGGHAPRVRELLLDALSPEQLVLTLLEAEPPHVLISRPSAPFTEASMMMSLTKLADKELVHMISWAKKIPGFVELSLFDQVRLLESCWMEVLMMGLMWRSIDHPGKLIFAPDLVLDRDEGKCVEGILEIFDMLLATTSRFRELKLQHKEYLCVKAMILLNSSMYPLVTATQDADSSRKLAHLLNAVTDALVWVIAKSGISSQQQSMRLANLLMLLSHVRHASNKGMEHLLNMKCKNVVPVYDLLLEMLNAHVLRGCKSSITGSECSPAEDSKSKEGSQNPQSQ
Sequence of Estrogen receptor (Homo sapiens) (P03372 whole entry, looked up): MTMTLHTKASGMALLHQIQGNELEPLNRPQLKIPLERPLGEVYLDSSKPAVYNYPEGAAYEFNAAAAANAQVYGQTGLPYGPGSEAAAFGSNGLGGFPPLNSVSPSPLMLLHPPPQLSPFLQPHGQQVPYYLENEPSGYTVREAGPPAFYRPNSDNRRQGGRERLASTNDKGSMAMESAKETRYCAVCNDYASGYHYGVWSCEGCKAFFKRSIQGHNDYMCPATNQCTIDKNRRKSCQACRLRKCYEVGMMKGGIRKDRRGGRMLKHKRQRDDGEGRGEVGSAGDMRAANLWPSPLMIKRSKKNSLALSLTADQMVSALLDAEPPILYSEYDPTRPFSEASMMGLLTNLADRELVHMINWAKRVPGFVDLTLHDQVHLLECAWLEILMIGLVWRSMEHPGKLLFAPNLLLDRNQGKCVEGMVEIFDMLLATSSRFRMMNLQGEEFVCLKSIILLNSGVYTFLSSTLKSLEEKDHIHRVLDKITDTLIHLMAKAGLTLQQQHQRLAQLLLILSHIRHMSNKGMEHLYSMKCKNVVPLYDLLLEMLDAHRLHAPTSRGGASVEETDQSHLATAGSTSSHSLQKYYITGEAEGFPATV
Sequence of Androgen receptor (Homo sapiens) (P10275 whole entry, looked up): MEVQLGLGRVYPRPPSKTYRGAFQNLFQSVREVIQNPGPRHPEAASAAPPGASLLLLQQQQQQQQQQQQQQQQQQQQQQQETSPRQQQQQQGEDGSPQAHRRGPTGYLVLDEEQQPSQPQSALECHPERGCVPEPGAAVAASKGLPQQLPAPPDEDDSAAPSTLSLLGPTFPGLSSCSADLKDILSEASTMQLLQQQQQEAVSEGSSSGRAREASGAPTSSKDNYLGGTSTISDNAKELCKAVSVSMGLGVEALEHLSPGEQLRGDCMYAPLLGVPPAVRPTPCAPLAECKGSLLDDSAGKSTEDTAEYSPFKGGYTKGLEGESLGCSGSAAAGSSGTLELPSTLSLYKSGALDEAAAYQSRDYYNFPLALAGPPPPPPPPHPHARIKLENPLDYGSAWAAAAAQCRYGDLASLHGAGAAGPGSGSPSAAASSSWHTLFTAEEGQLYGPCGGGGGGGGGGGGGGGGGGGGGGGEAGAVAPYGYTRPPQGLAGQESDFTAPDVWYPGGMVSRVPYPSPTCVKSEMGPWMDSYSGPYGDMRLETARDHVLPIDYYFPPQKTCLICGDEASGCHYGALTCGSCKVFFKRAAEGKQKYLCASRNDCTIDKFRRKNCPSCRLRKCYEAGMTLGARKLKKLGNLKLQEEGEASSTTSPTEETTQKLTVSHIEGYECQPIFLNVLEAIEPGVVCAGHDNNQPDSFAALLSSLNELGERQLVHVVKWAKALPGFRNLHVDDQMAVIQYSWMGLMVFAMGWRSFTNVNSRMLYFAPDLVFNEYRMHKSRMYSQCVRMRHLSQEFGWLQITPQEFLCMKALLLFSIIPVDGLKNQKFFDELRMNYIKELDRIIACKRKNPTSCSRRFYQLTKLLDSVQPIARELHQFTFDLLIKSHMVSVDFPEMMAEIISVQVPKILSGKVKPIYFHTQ

`CCCCCCOc1ccc(N)cc1`: the Potency entry in [1], in test [3], in test [4], in test [5] and in test [6] was “inactive” each time. Further, the Potency in test [2] was 17.2 µM (active). Moreover, the compound was called inactive in test [7], in test [8] and in test [9].

Take `O=C(O)[C@@H](O)[C@H](O)[C@H](O)[C@@H](O)C(=O)O`: the Potency entry in test [1], in [2], in test [12], in test [3], in test [4] and in test [13] was “inactive” each time. Besides, the Potency result in test [5], in test [6] and in test [15] was “inactive” throughout. Also, the outcome in [10], in test [11], in test [7], in test [8], in test [9] and in test [14] was inactive.

Consider `CCc1cc2cc(OC)c(OC)cc2c(Cc2ccccc2)n1`, for which the outcome in test [16], in test [10], in [11], in [7], in [8] and in test [9] was inactive. For the same compound, the Potency entry in [1], in test [2], in test [17], in test [12], in test [3] and in test [4] was “inactive” throughout. The Potency result in test [5] is “inactive”. Besides, the Potency in test [13] was 16.8 µM (active).

With `Cc1c(-c2ccccc2)oc2c(C(=O)OCCN3CCCCC3)cccc2c1=O`, the call in [16], in [10], in test [11], in test [7] and in test [14] was inactive. Further, the Potency result in test [1], in [2], in test [3], in test [4], in [5] and in [6] was “inactive” throughout. Besides, in [15], the Potency entry is “inactive”. Moreover, the Potency in [12] was 23.7 µM (active).

In the case of `CCCCCCCCc1ccc(S(=O)(=O)O)cc1`, the outcome in [16], in test [11], in [7], in test [8], in test [9] and in test [14] was inactive. The Potency result in test [1], in test [12], in [3], in [4], in test [13] and in test [5] was “inactive” each time. Also, the Potency in test [2] and in test [6] was 19.2 µM (active) in each case.

For `CN1[C@@H]2CC[C@H]1CC(OC(=O)c1c[nH]c3ccccc13)C2` (some centres undefined), the Potency entry in test [18], in test [1], in test [2], in [12], in test [3] and in test [5] was “inactive” each time. Further, the compound was called inactive in test [10], in test [11], in [7], in [8], in [9] and in test [14].

As to `O=C(O)c1ccccc1Nc1cc(Cl)ccc1C(=O)O`, the activation was 0.616% [at 19 µM] in [16], -1.25% [at 19 µM] in test [19], -1.11% [at 15.8 µM] in test [9] and -0.215% [at 11.8 µM] in test [15]. Also, the activity change, negative = cytotoxicity in [1] is -0.898% [at 19 µM]; in test [10], -13.6% [at 19 µM]; in test [3], -2.8% [at 19 µM]; in test [8] it was 9.07% [at 15.8 µM]. In addition, the cAMP activity change in test [11] was 0.0654% [at 18.9 µM]. Moreover, the activity change, negative = inhibition in test [12] was 2.68% [at 19 µM]. The Potency in test [5] was 13 µM (active). Also, the viability change, negative = cytotoxic in [7] was 0.61% [at 15.8 µM]. Besides, in [14], the activity, negative = inhibition is 1.01% [at 10.5 µM].

Turning to `CS(=O)(=O)c1ccc([C@@H](O)[C@@H](CF)NC(=O)C(Cl)Cl)cc1`, the Potency entry in [1], in test [2], in [19], in test [12], in test [3] and in test [4] was “inactive” throughout. For the same compound, the Potency entry in [13] and in [6] was “inactive” throughout. The compound was classed as inactive in [10], in test [11], in test [7], in test [8], in test [9] and in test [14].

The values are drawn from PubChem BioAssay (Tox21).
